Most compounds without a hit are left out; they make up all but 10% or so of the library.
HEK293 tox = HEK 293 cell cytotoxicity | Potency, µM (top dose mostly 115 µM), without a hit: top-dose activity change, negative = cytotoxicity, usual class: inhibitors | hit rate 6.6% among 94,000 | HEK 293 viability, ATP luminescence (CellTiter-Glo), 48-72 h; also: nearly all actives have a fitted effect of over 60% in size
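HEK 293 seeded at 250 cells/well receive compound via pintool. After 48 or 72 hr at 37 degree Celsius, 5% CO2 and 95% humidity, CellTiter-Glo is dispensed and luminescence read following 10 min at room temperature.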
NPR1 antag = blocks ANP-stimulated signaling of human Npr1 receptor. P16066. HEK293 hNpr1 GloSensor cGMP, ANP-stimulated luminescence. Potency, µM (highest dose often 46.3 µM), inactives show at the top dose activity change, negative = inhibition, hits mostly inhibitors. hit rate 1.6% among 76,000; calls by dose curve; also: nearly all actives have a fitted effect of over 60% in size
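Compound pre-incubated 30 min at room temperature on GloSensor-loaded HEK293 cells stably carrying hNpr1 and the pGS-40F cGMP biosensor. Stimulation uses hNppA at 0.1 nM final; luminescence is taken at baseline and 20 min post-agonist.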
3T3 cytotox = kills NIH 3T3 cells; NIH 3T3 viability, CellTiter-Glo ATP luminescence, 48-72 h; Potency, µM (titrated, usually from 96.7 µM), for inactives: at the top dose activity change, negative = cytotoxicity, usual class: inhibitors; hit rate 4.3% among 94,000; AID 1345082; also: nearly all actives have a fitted effect of over 55% in size
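First NIH 3T3 cells are plated at 400 cells/well; next compound is pinned in; then plates incubate 48 or 72 hr at 37 °C; finally CellTiter-Glo is added and luminescence read after 10 min.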
GPT2 inhibitor = GPT2 alanine aminotransferase inhibition; Q8TD30; Recombinant GPT2, coupled pyruvate oxidase/HRP Amplex Red fluorescence; Potency, µM (highest dose often 57.7 µM), inactives show at the highest dose activity change, negative = inhibition, most hits filed as inhibitors; hit rate 0.25% among 100,000; also: nearly all actives have a fitted effect of over 60% in size
Target sequence (Q8TD30 whole entry, looked up): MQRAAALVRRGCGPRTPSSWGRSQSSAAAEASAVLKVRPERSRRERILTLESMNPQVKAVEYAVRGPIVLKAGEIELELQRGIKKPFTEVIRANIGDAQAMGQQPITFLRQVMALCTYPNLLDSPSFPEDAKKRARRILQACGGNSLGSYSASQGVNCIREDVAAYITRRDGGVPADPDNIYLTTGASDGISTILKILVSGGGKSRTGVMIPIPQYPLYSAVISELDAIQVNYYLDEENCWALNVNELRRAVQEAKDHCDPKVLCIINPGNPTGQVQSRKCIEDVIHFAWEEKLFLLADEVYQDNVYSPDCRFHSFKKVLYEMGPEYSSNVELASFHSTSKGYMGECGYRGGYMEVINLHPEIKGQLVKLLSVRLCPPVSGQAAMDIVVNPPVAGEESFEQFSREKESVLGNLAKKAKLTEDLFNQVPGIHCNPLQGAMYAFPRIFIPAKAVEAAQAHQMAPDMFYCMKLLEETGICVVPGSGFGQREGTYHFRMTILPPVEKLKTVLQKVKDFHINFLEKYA
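GPT2 10ng/uL, a-KG 250uM, L-Ala 2mM, HEPES pH7.5 + 0.0001% Tween; 30 min RT. Then Amplex mix (PO/HRP/ThPP), 30 min RT dark, fluorescence. AOA 50uM used as positive control.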
Luciferase inh = blocks purified firefly luciferase enzyme activity. purified P. pyralis luciferase, luminescence, biochemical. Potency, µM (series often up to 115 µM), hits mostly inhibitors. hit rate 2.5% among 76,000. AID 1347043; also: nearly all actives have a fitted effect of over 65% in size
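Luminescence read by CCD imager after adding enzyme (10nM final) to wells holding compound, titrated in qHTS. Substrates 10uM each D-luciferin and ATP; buffer 50mM Tris acetate pH 7.5, 10mM Mg acetate, Tween-20, BSA.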
Numbers without * were called inactive; i = inactive; ? = inconclusive; . = no result shown; [ ] = dose if it differs, or a comment. Unless noted, calls follow the shape of the dose curve; as a rule, active = well fitted curve in the direction sought with a large enough effect; inconclusive = small, poorly fitted or top-dose-only effect, or another doubt; inactive = no such curve, though single readings can be large; an effect the other way counts as inactive or inconclusive. % is scaled to controls: 0 for no effect and ±100 for the full control effect; potency is read from the fitted curve at half-maximal effect.

SMILES	HEK293 tox	NPR1 antag	3T3 cytotox	GPT2 inhibitor	Luciferase inh
Cc1ccc(C(=O)N2CCCN(C(=O)C3CC3)C(c3ccccc3)CC(=O)NCC2)s1 (configuration not stated)	-1%	-12%	-12%	i	i
CC1=C[C@@H](CN2CCN(c3ncccn3)CC2)[C@H](C(C)C)C[C@H]1Cc1nnc(-c2cncn2C)o1	35µM*	-18%	?	1%	i
COCCC(=O)NC[C@@H]1C=C(C)[C@H](CC(=O)N(C)Cc2cccnc2)C[C@H]1C(C)C	-15%[172 µM]	-4%[70.6 µM]	0%[174 µM]	-3%[88.5 µM]	56µM*
O=C(OCc1ccccc1)N1CCC(Oc2cnc3c(ccn3-c3cncnc3)c2)CC1	79µM*	?	?	-4%[88.5 µM]	i
Cn1ccc2c(C(=O)NCc3cccnc3)nc(-c3cccc(N4CCOCC4)c3)cc21	?	-21%[70.6 µM]	?	i	i
COc1cccc(CCC2CCCN(C(=O)c3ccc(OC)o3)C2)c1 (configuration not stated)	35µM*	-19%	?	2%	i
COc1ccc(CNC(=O)O[C@H]2COCCN(c3nc4ccccc4s3)C2)cc1	89µM*	-1%[70.6 µM]	?	1%[88.5 µM]	i
Cc1ccc(OCc2nc(C3CN(C(=O)Cc4ccsc4)C3)no2)cc1	89µM*	-18%	?	-2%	i
Cc1ncsc1CN1CCCCCCNC(=O)[C@@H]2C[C@@H](C(=O)N3CCc4ccccc4C3)C[C@@H]21	89µM*	-18%	-19%	2%	i
Cc1ccc(Cn2cc(-c3ccncc3)cc2C(=O)NC2CC2)cc1	?	-9%	?	?	45µM*
COc1ccc(-c2ccc(COc3ccc4c(cnn4CCC(=O)O)c3)cc2)c(C)c1	?	-9%[70.6 µM]	?	i	?
COc1ccc(Nc2ccnc(N3CCCC(C(=O)NCCc4ccc(Cl)cc4)C3)n2)cc1 (configuration not stated)	?	.	?	i	.
O=C(Nc1ccc2c(c1)C(=O)N1CCC[C@H]1C(=O)N2)c1cc(-c2ccc3c(c2)CCO3)n[nH]1	0%	-2%	0%	i	i
Cc1ccc(C2Cn3nnc(C(=O)N4CCC(C(=O)Nc5cc(F)cc(F)c5)CC4)c3CO2)cc1 (configuration not stated)	-6%	-13%	i	3%	28µM*
Cc1ccc(-c2cc3c(=O)n(CCNC(=O)c4cc(Cl)ccc4F)ccn3n2)cc1C	0%	-1%	1%	-4%	i
O=C(NC1CCCCC1)c1cnc2c(c1)N([S+](=O)([O-])c1cccnc1)CCC2	-10%[172 µM]	4%[70.6 µM]	89µM*	-3%[88.5 µM]	i
Cc1nnc2ccc(N3CCC(NC(=O)NC(C)C)C3)nn12 (configuration not stated)	i	.	-6%[138 µM]	.	.
O=C(Nc1ccccc1)NC1CCCN(c2ccc3nnc(C4CC4)n3n2)C1 (configuration not stated)	4%	.	4%	.	.
O=C(C1CCCN1[S+](=O)([O-])c1cccc(C(F)(F)F)c1)N1CCC(c2ccccc2)CC1 (configuration not stated)	25µM*	.	35µM*	-3%	.
O=C(Cc1ccccc1)NC1CN(c2ccnc3ccnn23)C1	-3%[172 µM]	.	-27%[138 µM]	i	.
C#CCNC(=O)C1CCc2nnc(-c3cccc(C(F)(F)F)c3)n21 (configuration not stated)	-6%[172 µM]	.	-29%[138 µM]	i	.
CC(C)CNC(=O)c1ccc2nnc(C3CCCC3)n2c1	i	.	-9%[138 µM]	3%[88.5 µM]	.
CNc1nccc(N2CCC(CC(=O)NCc3cccc(OC)c3OC)CC2)n1	?	2%	?	i	i
CC(=O)c1ccc(NC(=O)c2cc3n(n2)CC(c2ccc(Br)cc2)OC3)cc1 (configuration not stated)	?	?	-13%	i	i
COc1ccc(-c2noc(Nc3ccc(OC)cc3OC)n2)cc1	?	-2%	-29%	i	25µM*
